# Source: PubChem (Broad Institute)
# The entries come from a sample that favours hits as a whole.
# Tgondii IFNg: T. gondii growth inhibition under IFN-gamma | 69,000 compounds, 3.8% hits | activity change, negative = inhibition, % (test concentration not listed) | Toxoplasma gondii growth in IFN-gamma-treated host cells; stronger effect = lower value | AID 1259416; in the data active means activity change below about -70%, passing the limit was not always enough;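 further: host cells are HeLa cells infected with Toxoplasma gondii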
# Numbers without * were called inactive; ! = a repeat was not active.
SMILES,Tgondii IFNg
COc1cc2c(cc1OC(C)C)[C@H](c1ccc(Cl)cc1)N(c1ccc(N(C)CC3CCC(N4CCN(C)C(=O)C4)CC3)cc1)C(=O)C2 (some centres not stated),-79.1*
C=CCn1c(=O)c(-c2nc(-c3ccc(C)cc3)no2)c(O)c2ccccc21,-12.0
C[C@H](CO)N1C[C@H](C)[C@H](CN(C)CC2CC2)Oc2ccc(NC(=O)CCC(F)(F)F)cc2CC1=O,62.9
CCOC(=O)c1nc(Nc2cccc(OC)c2)c2ccccc2n1,-4.5
Cc1onc(-c2ccc(Cl)cc2)c1-c1ccnc(SCC(=O)c2ccccc2)n1,-72.4*
O=C(Nc1ccccc1C(=O)NCc1cccnc1)c1cc2ccccc2o1,-34.9
CCOC(=O)c1nc(NCCOC)c2ccccc2n1,103.9
Cc1nc2sccn2c1C(=O)N1CCCCC1CCc1ccccn1 (configuration not stated),-3.4
O=C(c1ccoc1)N1CCc2ccc(=O)n(CC3CC3)c2CC1,15.2
CN(Cc1csc(-c2ccccc2)n1)C(=O)CC1COCCN1 (configuration not stated),-42.8
COCC(=O)N1[C@@H](C#N)[C@H](c2ccc(C#CCC3CCCC3)cc2)[C@@H]1CO,-42.9
Cn1nc(CC2CCN(C(=O)Cn3cncn3)CC2)n(-c2ccccc2)c1=O,8.2
N#Cc1ccc(C#CCOC(=O)Nc2ccc(OC(F)(F)F)cc2)cc1,34.4
O=C(c1cccc(F)c1)N1CCCCN2[C@H](CO)[C@H](c3ccc(C#CC4(O)CCCC4)cc3)[C@@H]2C1,-6.5
CCCSCCCNc1nc(-c2nnc(-c3ccc(C)cc3)o2)nc2ccccc12,-25.6
CC[C@@H]1C(=O)N(C)c2cnc(Nc3ccc(C(=O)NC4CCC(N5CCN(CC6CC6)CC5)CC4)cc3OC)nc2N1C(C)C (some centres not stated),-68.3
COc1ccc(C(=O)Nc2ccc3c(c2)C(=O)N(C)[C@@H]2CC[C@@H](CC(=O)NCC4CC4)O[C@H]2CO3)cc1,10.7
CC(=O)N1CC(=O)N(c2ccccc2)CC12CCN(C(=O)C1CCOCC1)C2 (configuration not stated),3.0
COc1cc(N2CCC(N(C)C)CC2)ccc1Nc1ncc(Cl)c(Nc2ccccc2P(C)(C)=O)n1,-73.7*
COC(=O)C1=C(C)NC(C)=C(C(=O)OCCN2CCN(C(c3ccccc3)c3ccccc3)CC2)C1c1cccc([N+](=O)[O-])c1 (configuration not stated),-84.0*!
CC(C)n1cnc2c1C(C(=O)N1CCN(C)CC1)N(S(C)(=O)=O)CC2 (configuration not stated),-39.9
Cc1nc(-c2ccc(Cl)cc2)sc1CCNC(=O)c1ccc(F)c(F)c1,-76.8*
C[C@@H]1CN([C@H](C)CO)C(=O)c2cc(/C=C/c3ccccc3)cnc2O[C@@H]1CN(C)S(=O)(=O)c1ccccc1F,-88.4*
CC1Cc2cc(-c3csc(NC(=O)c4cc5c([nH]c4=O)CCC5)n3)ccc2O1 (configuration not stated),0.0
CC(C)Nc1nc(-c2nnc(-c3cccc(Cl)c3)o2)nc2ccccc12,-39.5
SMILES,Tgondii IFNg
Nc1nc(=S)c2ncn([C@@H]3O[C@H](CO)[C@@H](O)[C@H]3O)c2[nH]1,-77.5*
Cc1ccc(CN(CCN2CCOCC2)C(=O)c2ccccc2-c2ccccc2)o1,14.3
CN(C)C1CCN(C(=O)Cc2ccsc2)C(C(=O)O)C1 (configuration not stated),-1.5
CCC(=O)c1ccc(OCC(O)CN2CCN(c3ccccc3)CC2)cc1 (configuration not stated),11.9
COc1ccc(S(=O)(=O)Nc2ccc3c(c2)C(=O)N([C@@H](C)CO)C[C@@H](C)[C@@H](CN(C)Cc2ccc(C(F)(F)F)cc2)OCCCC[C@@H](C)O3)cc1,-109.0*
C[C@@H]1CCCCO[C@H](CN(C)Cc2ccncc2)[C@H](C)CN([C@H](C)CO)C(=O)c2cc(NS(=O)(=O)c3ccc(Cl)cc3)ccc2O1,-103.2*
C[C@@H]1CN([C@H](C)CO)C(=O)c2ccccc2-c2ccccc2CO[C@@H]1CN(C)S(=O)(=O)c1cccs1,-13.3
Cn1ccc(C(=O)N2CCC3(CCCN3c3ncccn3)CC2)n1,-43.3
CC(CC(=O)Nc1nc(C(C)(C)C)cs1)n1cncn1 (configuration not stated),4.8
Cc1[nH]n(C(N)=S)c(=O)c1N=Nc1cc(-c2ccc(Br)cc2)[nH]n1,177.7
COc1ccc(CCNc2cnn(-c3ccccc3)c(=O)c2Cl)cc1OC,-82.8*
CC1=NCCN1S(=O)(=O)c1c(C(C)C)cc(C(C)C)cc1C(C)C,15.8
CCS(=O)(=O)N1CCc2nc(N3CCCC3)nc(N(C)C)c2CC1,-23.0
CN(C)[C@@H]1CCN(c2ncc(F)cn2)[C@H]1Cc1cnn(C)c1,-1.6
Cc1cnc(CNC(=O)c2c(=O)c3ccc(N4CCCN(C)CC4)nc3n3c2sc2ccccc23)cn1,-81.2*
CC(C)Cc1cc(C(=O)NCc2cnn3ccccc23)n(C)n1,-33.7
O=C1N(Cc2ccccc2)C(=O)C2(CCN(CC3CC=CCC3)CC2)N1CCc1ccccc1 (configuration not stated),-33.2
O=C(O)c1ccc(CN2CCCC2)cc1,43.2
O=c1c(O)c(-c2ccccc2)oc2cc(O)cc(O)c12,66.5
N#C[C@H]1[C@@H](c2ccccc2C2=CCCCC2)[C@@H](CO)N1C(=O)CN1CCOCC1,4.2
Cc1ccc(C)c(S(=O)(=O)N2CCC3(CC2)c2ncc(-c4cccc(F)c4)n2CCN3C)c1,-43.5
CC(=O)NC1CCN(CC2(O)CCNC2)CC1 (configuration not stated),-0.8
CCc1ccccc1NC(=O)c1nnn(Cc2nc(-c3cccc(OC)c3OC)oc2C)c1C,-84.5*
Cc1nc2sccn2c(=O)c1CCN1CCC(=C(c2ccc(F)cc2)c2ccc(F)cc2)CC1,-77.1*!
Fc1ccc(C2Nc3ccc4ccccc4c3C3=C2CCCC3)cc1 (configuration not stated),-105.4*
SMILES,Tgondii IFNg
C[C@]12CCC3c4ccc(O)cc4CCC3C1CCC2=O (some centres not stated),-78.7*
Cc1ccc(NC(=O)N2Cc3c(CN4CCCCC4)nn(C)c3C2)cc1,4.7
Cc1cc(Nc2ccc(Br)cc2)nc(-c2ccccc2O)n1,-84.9*
O=C(NCCC1COc2ccccc2O1)c1ccc(-c2cccnc2)nc1 (configuration not stated),-2.5
CCC(=O)NCc1ccccc1-c1ccccc1CO,-38.6
Cn1cnc2c1C(C(=O)O)CN(C(=O)c1ccc3c(c1)OCO3)C2 (configuration not stated),11.0
CNc1ncccc1CN1C[C@H](N(C)C)C[C@H]1CO,0.6
O=C(Nc1ccc2c3c(cccc13)CC2)c1cccnc1Cl,32.0
CC(=O)N[C@@H]1C[C@H](Cc2ccccc2)O[C@H](c2ccc(-n3cncn3)cc2)C1,-3.5
Cc1ccc(C)c(NC(=O)CC(=O)N(C)Cc2n[nH]c3c2CCC3)c1,-46.3
CN(C)[C@@H]1C[C@@H](C(=O)O)N(C/C=C/c2ccccc2)C1,-50.0
CCCCCCCCCCCCCCCC(=O)OC1C(SC)OC(C(NC(=O)C2CC(CCC)CN2C)C(C)Cl)C(O)C1O (configuration not stated),-22.6
CCCn1ncc(C(=O)NCc2ccc(-c3noc(C)n3)cc2)c1C,-13.5
CCc1onc(C)c1C1CCCN1C(=O)Cn1nc(C(F)(F)F)cc1C (configuration not stated),0.7
C[C@@H]1CN([C@@H](C)CO)C(=O)c2cc(N(C)C)ccc2O[C@@H](C)CCCCO[C@@H]1CN(C)Cc1ccc(C(=O)O)cc1,25.5
O=C(NC1CCc2[nH]c(=O)ccc2C1)c1ccc2c(c1)OCO2 (configuration not stated),-4.1
Cc1ccc(C)c(S(=O)(=O)N2CCC3(CC2)NCCN=C3NCc2ccccc2F)c1,-9.8
O=C(c1ccccc1C1CCNC1)N1CCC(O)(Cc2ccccc2)CC1 (configuration not stated),-11.9
CO[C@@H]1CN(C)C(=O)c2cc(NC(C)=O)ccc2OC[C@H](C)N(Cc2ccncc2)C[C@@H]1C,89.4
